Laboratory results: PubChem BioAssay (NCI)
Compounds without any hit were thinned out: in the full panel of roughly 83,000, 20% have a hit.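 For each line, cells grew in 96-well plates with the test compound present at a single concentration for 48 hours.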 Values without a mark were called inactive. Calls of active or inactive are those of the source. Rule for the calls: active = growth percent below 10; inactive = the rest.

Experiments:
Test in all cases: NCI-60 one-dose screen, 48 h (100 = growth as untreated, 0 = no growth, -100 = all killed)
[1] = tested on: HT29 colon; details: 10 µM unless noted
[2] = tested on: SNB-75 CNS; details: 10 µM unless noted
[3] = tested on: SNB-19 CNS; details: 10 µM unless noted
[4] = tested on: U251 CNS; details: 10 µM unless noted
[5] = tested on: PC-3 prostate; details: 10 µM unless noted
[6] = tested on: SK-MEL-5 melanoma; details: 10 µM unless noted
[7] = tested on: UACC-62 melanoma; details: 10 µM unless noted
[8] = tested on: LOX IMVI melanoma; details: 10 µM unless noted
[9] = tested on: SK-MEL-28 melanoma; details: 10 µM
[10] = tested on: SK-MEL-2 melanoma; details: 10 µM unless noted

Structure (SMILES)	growth [1]	growth [2]	growth [3]	growth [4]	growth [5]	growth [6]	growth [7]	growth [8]	growth [9]	growth [10]
Cc1ccc(N=NC2C(=O)N(c3ccc(Cl)cc3)N(c3ccc(Cl)cc3)C2=O)cc1	104%	84.1%	91.1%	99%	93.4%	91.6%	92.4%	96.6%	99.1%	105%
COc1ccc(C2Nc3nc(OC)n(C)c(=O)c3N=C3c4ccccc4C(=O)C32)cc1 (stereo not given)	113%	77.4%	91.8%	90.8%	87.8%	95%	93.1%	87.7%	106%	89.7%
CCN(CCO)CCNc1ccc(C)c2sc3cc(Cl)ccc3c(=O)c12	-77.3% (active)	62.5%	44.5%	-32.1% (active)	21.8%	-94.3% (active)	-53.1% (active)	-94.8% (active)	-61.7% (active)	94.4%
COC(=O)c1c2c(c(C)[n+]([O-])c1C)C(=O)C(NCc1ccc(F)c(F)c1)=CC2=O	11.6%	83.6%	8.33% (active)	2.99% (active)	15.6%	-97% (active)	-15.7% (active)	5.3% (active)	50.2%	43.1%
C#CCn1cc(C=C2C(=O)NC(=O)NC2=O)c2cc(Cl)ccc21	116%	92.9%	78.8%	82.1%	92%	81.9%	65.3%	73.2%	106%	98.1%
CC1(O)COCCCCOc2c(CN)cccc2NC(=O)c2nc(cnc2N)-c2ccc(cc2)S(=O)(=O)C(C)(C)C1 (stereo not given)	1.64% (active)	-60.3% (active)	-55.9% (active)	-74.9% (active)	14%	-94.9% (active)	-90.8% (active)	-86.3% (active)	-87.8% (active)	-32.6% (active)
O=C(NC1C(O)OC(CO)C(O)C1O)NS(=O)(=O)c1ccc(Cl)cc1 (stereo not given)	93.2%	94%	101%	103%	94.5%	104%	94.8%	101%	105%	101%
CCCCc1c(CCC)c(=N)c2ccccc2n1C	26.6%	96.8%	111%	59.3%	77.2%	78%	97.9%	59%	72.2%	101%
CC1=C(C(=O)OCC2CCN(C(=O)OC(C)(C)C)CC2)[C@@H](c2cccc(C#N)c2)C2=C(CC(C)(C)CC2=O)N1	18.3%	56.9%	43%	41.4%	48%	3.59% (active)	43%	9.5% (active)	61.3%	70.4%
NCCCNc1nc2ccccc2c2c(=O)c3cc(F)ccc3sc12	-50.9% (active)	25%	44.4%	-56.1% (active)	18.9%	76.4%	-76.1% (active)	-92.1% (active)	0.2% (active)	50.6%
CCOC(=O)c1sc(-c2ccc(OS(=O)(=O)c3cccs3)c(C=O)c2)nc1C	1.93% (active)	4.62% (active)	5.38% (active)	2.52% (active)	11.1%	-88.9% (active)	2.43% (active)	-48.2% (active)	27.4%	28.6%
N#C/C(=C1\SC(=O)CN1c1ccccc1)c1nc2ccccc2s1	108%	88.7%	94.3%	91.9%	92%	93.3%	91.1%	88.3%	106%	86.1%
CCCC(=O)CC(C)=O.CCCC(=O)CC(C)=O.[Cu]	94.9%	116%	110%	99.9%	76.3%	103%	105%	86.5%	106%	113%
O=c1c(-c2nc3ccccc3[nH]2)cc2ccccc2n1Cc1cn(Cc2ccc(N3CCOCC3)cc2)nn1	56.3%	5.39% (active)	48%	64.3%	65.9%	71.9%	79.2%	78.7%	76.2%	86.9%
CCOC(=O)c1cnc2c(C)cccc2c1Nc1ccc(C(C)=O)cc1	-67.4% (active)	32.4%	40.6%	-81.3% (active)	12.4%	-91.8% (active)	12.3%	-88.5% (active)	-93% (active)	-76.2% (active)
O=C1/C(=C/c2ccc(O)cc2)COc2ccc(O)c(O)c21	44.6%	29.6%	46.9%	9.17% (active)	41.9%	44.1%	24.3%	-48.1% (active)	52.7%	85.2%
Cn1c(C(=O)c2cccc3ccccc23)nc2ccccc21	20.7%	38.9%	10.3%	5.7% (active)	27.7%	-38.1% (active)	-27.2% (active)	2.82% (active)	40.8%	9.69% (active)
COC(=O)/C(CCC=C(C)C)=C1\[C@@H](OC(C)=O)C[C@@]2(C)[C@H]1C[C@@H](O)[C@H]1[C@@]3(C)CC[C@H](NCCO)[C@@H](C)[C@@H]3CC[C@@]12C	104%	100%	98.4%	103%	102%	102%	98%	94.2%	106%	109%
O=S(=O)(Nc1ncccn1)c1ccc(NC2Nc3nc4ccccc4nc3S2)cc1 (stereo not given)	106%	84.9%	99.3%	103%	101%	98.7%	93.7%	94.2%	98.7%	106%
c1ccc2cc3c(Nc4ccc(N5CCOCC5)cc4)ccnc3cc2c1	98.1%	101%	94.3%	94.7%	81.8%	89.6%	95.6%	96.6%	111%	101%
Cc1ccc2[nH]c(=O)cc(-n3nncc3Cn3c4ccccc4c4ccccc43)c2c1	113%	81.2%	97.1%	99.2%	92.8%	94.5%	94.9%	98.2%	108%	103%
Nc1no[n+]([O-])c1-c1nnc2c(n1)-c1ccccc1C2=O	57.1%	95%	84.5%	88%	33.6%	19.7%	64.3%	27.5%	81.4%	86.9%
Oc1c(C(Nc2ccccn2)c2cccc(Oc3ccccc3)c2)ccc2cccnc12 (stereo not given)	-93.5% (active)	-99.1% (active)	-80.7% (active)	-89.2% (active)	-90.3% (active)	-68.1% (active)	-86.6% (active)	-86.5% (active)	-97.2% (active)	-82.9% (active)
Cc1nc(Nc2cn[nH]c2C(=O)Nc2ccc(CN3CCN(C)CC3)cc2)c2ccsc2n1	66.1%	37.7%	107%	92.8%	69.8%	90.3%	93.9%	72.8%	107%	111%
COc1cccc(/C(C#N)=C/c2nc3c(N4CCOCC4)nc(Cl)nc3n2C)c1	-49.8% (active)	-17.2% (active)	55.6%	-15.1% (active)	-27.4% (active)	4.5% (active)	-62.3% (active)	-88.2% (active)	-77.5% (active)	-29.7% (active)
Cc1ccc(F)cc1NC(=O)c1cc(Cl)ccc1Nc1ccccc1	17.8%	53.6%	59.4%	42.5%	23.2%	70.9%	65.4%	49.4%	89.6%	54.9%
CCOC(=O)c1cnc2ccc(Cl)cc2c1NCCCN(C)C	27.3%	35.6%	24.5%	8.33% (active)	25.7%	-50.8% (active)	-15.6% (active)	1.24% (active)	50.1%	-0.411% (active)
